In the supplement of paper PMC9694430:

Tests used:
Assay in all cases: thermal shift delta Tm vs DMSO control; higher = stronger stabilization (binding)
Conditions in all cases: 12.5 µM; protein concentration 2 µM
[1] = system: LOC_OS04G57630-cb004
Method in brief: (§1)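 The melting temperature shift given here is a triplicate mean, measured against protein that received only DMSO. Melting temperatures came from Boltzmann fits of differential scanning fluorimetry data on E. coli-expressed, purified rice kinase domain constructs. Each 19.5 μl well contained 2 μM kinase, 100 mM potassium phosphate pH 7.5, 150 mM NaCl, 10% glycerol, 5 × SYPRO Orange and compound in DMSO. Plates were scanned from 25°C to 95°C at 0.05°C/s.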

[2] = system: LOC_OS05G07850-cb002
Method in brief: as §1

[3] = system: LOC_OS05G16824-cb004
Method in brief: as §1

[4] = system: LOC_OS05G28520-cb001
Method in brief: as §1

[5] = system: LOC_OS05G30820-cb001
Method in brief: as §1

[6] = system: LOC_OS05G43570-cb004
Method in brief: as §1

[7] = system: LOC_OS06G16330-cb003
Chain of LOC_OS06G16330-cb003 (as listed by the source): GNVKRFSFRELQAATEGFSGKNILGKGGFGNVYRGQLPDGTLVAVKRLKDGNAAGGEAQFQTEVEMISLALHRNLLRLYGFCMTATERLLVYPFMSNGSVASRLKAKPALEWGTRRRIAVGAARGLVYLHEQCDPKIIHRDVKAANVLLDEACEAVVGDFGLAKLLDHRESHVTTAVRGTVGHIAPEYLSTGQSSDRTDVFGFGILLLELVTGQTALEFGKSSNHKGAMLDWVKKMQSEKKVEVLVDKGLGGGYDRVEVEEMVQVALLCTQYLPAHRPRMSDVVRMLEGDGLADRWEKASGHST
Method in brief: as §1

[8] = system: T1, LOC_OS06G22820-cb001
T1 sequence (whole entry): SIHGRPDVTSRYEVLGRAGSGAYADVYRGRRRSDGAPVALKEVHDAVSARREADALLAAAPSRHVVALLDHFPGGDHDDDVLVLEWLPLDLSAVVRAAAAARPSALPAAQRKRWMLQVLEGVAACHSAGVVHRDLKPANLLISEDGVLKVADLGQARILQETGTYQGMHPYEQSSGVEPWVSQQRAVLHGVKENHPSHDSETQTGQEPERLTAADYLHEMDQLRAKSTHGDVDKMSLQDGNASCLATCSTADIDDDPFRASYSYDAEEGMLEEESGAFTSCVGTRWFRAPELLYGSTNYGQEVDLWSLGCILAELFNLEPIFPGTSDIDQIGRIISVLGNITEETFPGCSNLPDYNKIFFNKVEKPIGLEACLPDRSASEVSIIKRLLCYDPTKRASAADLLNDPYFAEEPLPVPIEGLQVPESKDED
Method in brief: as §1

[9] = system: LOC_OS07G06570-cb004
Method in brief: as §1

[10] = system: LOC_OS07G07230-cb001
Method in brief: as §1

Compound	thermal shift delta Tm [1] [°C]	thermal shift delta Tm [2] [°C]	thermal shift delta Tm [3] [°C]	thermal shift delta Tm [4] [°C]	thermal shift delta Tm [5] [°C]	thermal shift delta Tm [6] [°C]	thermal shift delta Tm [7] [°C]	thermal shift delta Tm [8] [°C]	thermal shift delta Tm [9] [°C]	thermal shift delta Tm [10] [°C]
O=C(Nc1ccccc1C(=O)NC1CCCCNC1=O)c1cc2ccccc2s1 (stereo not given)	0.09	0.55	-1.58	0.54	0.1	0.18	-0.39	0.25	1.21	0.41
CS(=O)(=O)N1CCN(Cc2cc3nc(-c4cccc5[nH]ncc45)nc(N4CCOCC4)c3s2)CC1 [Pictilisib (GDC-0941)]	-0.38	5.5	0.86	0.48	0.36	0.46	0.57	0.43	0.46	0.23
COc1ncc(-c2cc(-c3ncc(CN4C[C@@H](C)O[C@@H](C)C4)o3)c3cn[nH]c3c2)cc1NS(C)(=O)=O	0.12	1.71	-0.4	0.61	0.21	0.39	-0.32	0.44	0.86	0.19
CO[C@H]1C[C@@H]2CC[C@@H](C)[C@@](O)(O2)C(=O)C(=O)N2CCCC[C@H]2C(=O)O[C@H]([C@H](C)C[C@@H]2CC[C@@H](OCCO)[C@H](OC)C2)CC(=O)[C@H](C)/C=C(\C)[C@@H](O)[C@@H](OC)C(=O)[C@H](C)C[C@H](C)/C=C/C=C/C=C/1C [Everolimus (RAD001)]	-0.03	-0.04	1.13	0.62	0.41	0.57	0.13	1.04	0.88	-1.46
C=CC(=O)Nc1cccc(Nc2nc(Nc3ccc(Oc4ccnc(C(=O)NC)c4)cc3)ncc2F)c1	1.31	11	6.27	0.89	0.57	0.22	6.48	0.38	0.89	1.49
OCCn1cc(-c2cnc3nnn(Cc4ccc5ncccc5c4)c3n2)cn1	-0.21	0.33	-2.44	0.66	0.46	0.28	-0.29	0.46	0.2	0.97
CCN(CC)CCNC(=O)c1c(C)[nH]c(/C=C2\C(=O)Nc3ccc(F)cc32)c1C [Sunitinib Malate]	4.24	8.46	13.1	1.41	0.86	0.2	7.74	0.19	0.48	0.56
COc1ccc2c(Oc3ccc(NC(=O)c4c(C)n(CC(C)(C)O)n(-c5ccccc5)c4=O)nc3)ccnc2c1	1.04	9.73	-1.1	0.15	0.52	1.07	5.11	0.68	0.62	-0.14
CC(C)n1nc(-c2cc3cc(O)ccc3[nH]2)c2c(N)ncnc21 [Torkinib (PP242)]	0.41	5.09	-3.24	0.21	0.67	0.33	1.93	0.42	0.62	0.14
